Assay outcomes from PubChem BioAssay.
Dicer inh: inhibitors of Dicer pre-microRNA processing, primary screen, biochemical, cat-ELCCA, chemiluminescence; Endoribonuclease Dicer (Homo sapiens), Q9UPY3; cat-ELCCA pre-miR-21 Dicer processing; active compounds read high; z-score at 25 µM; 6% of 47,000 active; AID 1347074, 2019; in the data active = z-score above about 3, passing the limit was not always enough;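 note: plate controls were vehicle for no effect and no enzyme for full effect; higher signal means more uncleaved substrate so more Dicer inhibition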
* marks the source's active call; other numbers are inactive results. The full list was thinned out, with hits kept by preference.

SMILES	Dicer inh
O=C(ON/C=N/c1ncc(-c2ccc(Br)s2)s1)c1ccc(Cl)cc1	2.59
COC(=O)C1=NOC2C(=O)N(c3ccc(Cl)cc3)C(=O)C12 (stereo unspecified)	1.83
CCn1c(SCC(=O)c2ccccc2)nc2sc3c(c2c1=O)CCC3	-1.03
Cc1nc(/N=C/NO)c(Br)cc1Br	2.43
CC(C)c1ccc(-n2nnc3ccccc3c2=O)cc1	-0.09
CC1NC(=S)N2C(C)NC(=S)N12 (stereo unspecified)	-1.03
NC(=O)N/N=C1\CCOc2ccc3ccccc3c21	-0.43
Nc1ccc2oc(-c3cccc(Cl)c3)nc2c1	2.27
O=C(Nc1ccc2c(c1)CS(=O)(=O)C2)c1cccs1	0.38
COc1ccc(NC(=O)CCC(=O)O)cc1OC	3.73*
O=C(Nc1ccc(Cl)cc1)N1CCN(c2ccccn2)CC1	1.86
CC1(C)COCCN1C(=O)c1ccc(Cl)cc1	-0.32
Cc1nc(Nc2ncc3c(n2)CC(c2ccccc2)CC3=O)nc2ccccc12 (stereo unspecified)	1.26
COc1cc(C(=O)NC2CCCCC2)cc(OC)c1OC	-2.52
CCOc1ccc(C2c3c(oc4ccccc4c3=O)C(=O)N2c2ccc(C)cn2)cc1 (stereo unspecified)	3.61*
COc1ccc(NC(=O)CSCC(=O)O)cc1OC	-1.68
COc1ccc(NC(=O)c2c(NC(=O)c3ccco3)sc3c2CCC3)cc1	3.26*
COc1ccc2c(c1)C(C)CC(C)(C)N2C(=O)CSc1ncn[nH]1 (stereo unspecified)	0.09
CCCCCSc1nnc2c(n1)OC(CC)N(C(C)=O)c1ccccc1-2 (stereo unspecified)	-0.51
O=C1C2C3c4ccccc4C(C(=O)O)(c4ccccc43)C2C(=O)N1Cc1ccccc1 (stereo unspecified)	1.55
CCCCCc1cnc(-c2ccc(C#N)cc2)nc1	-0.08
c1nc(N2CCCC2)c2c3c(sc2n1)CCCC3	-0.19
C=CCN(CC=C)C(=O)c1cc(-c2ccccc2)nc2ccccc12	-1.53
CCCCC(C(=O)O)N1C(=O)C2C3c4ccccc4C(c4ccccc43)C2C1=O (stereo unspecified)	3.52*
CSc1nc(-c2ccccc2)nc(Sc2cccc(C(F)(F)F)c2)c1C#N	26.3*
SMILES	Dicer inh
O=c1oc(-c2ccc(Cl)cc2Cl)nc2ccc([N+](=O)[O-])cc12	1.42
O=C(N1CCCC1)C1(c2ccccc2)CCOCC1	3.03*
OCCCNNC(=S)Nc1ccc(Cl)cc1Cl	1.03
N=C1C(c2nc3ccccc3c(=O)[nH]2)=C(O)CN1c1ccccc1F	-1.27
CCN(CC)c1ccc(C2Nc3ccccc3-c3cc(C)nn32)cc1 (stereo unspecified)	3.33*
CCOC(=O)C1=C(C)NC2=C(C(=O)c3ccccc32)C1c1ccc(OC)cc1 (stereo unspecified)	3.3*
COc1ccc(S(=O)(=O)N2CCSC2c2ccccc2OC)cc1 (stereo unspecified)	0.65
Cc1nc([N+](=O)[O-])cn1CC(=O)c1ccc(-c2ccccc2)cc1	0.3
O=C1NC(c2ccccc2)=N/C1=C/c1ccc(Cl)cc1Cl	0.69
O=c1c(N2CCOCC2)nnc2sc3ccccc3n12	4.29*
Cc1ccc(C(O)c2cccnc2)o1 (stereo unspecified)	1.66
S=C(NNc1ccccc1)Nc1c(Cl)cccc1Cl	-2.56
O=C(CSc1ncc(Sc2ncccn2)c(-c2ccc(Cl)cc2)n1)c1ccc(Cl)cc1	-1.2
COc1cccc(NC(=O)Nc2ccc(C(F)(F)F)cn2)c1	-1.72
CC(C)(C)C1CCc2nc(N)c3c(=O)oc4ccccc4c3c2C1 (stereo unspecified)	5*
CCOC(=O)c1c(N)nc(SC)n1-c1ccc(C(C)C)cc1	1.95
CC(=O)Nc1ccc(S(=O)(=O)NC2C(C)(C)C3CC[C@]2(C)C3)cc1 (stereo partly specified)	-2.28
COc1cc(Cl)c(C(F)(F)F)cc1NC(=O)c1ccccc1Cl	1.49
Cc1ccc(-c2nnc(NC3CCCCC3)c3ccccc23)cc1S(=O)(=O)NCC1CCCO1 (stereo unspecified)	-0.59
Cc1ccc(C2C3=C(Nc4c2c(=O)n(C)c(=O)n4C)c2ccccc2C3=O)cc1 (stereo unspecified)	0.93
COC(=O)C1=C(C)NC2=C(C(=O)CC(C)(C)C2)C1c1ccccc1OC (stereo unspecified)	2.81
